The antibiotic and cytotoxicity screens of Wong et al. (2023)
Hit rate of the full screen: of about 39,000 compounds, about 1,500 (3.8%) were called active. This excerpt belongs to a sample that is enriched for actives.

Tested on: HSkMC (human skeletal muscle cells)
Experiment: cytotoxicity call (relative viability < 0.9)
Conditions: 10 µM

Q: `CN1C[C@@H](O)COC[C@H]2O[C@H](CC(=O)N3CCN(c4ccccc4)CC3)CC[C@@H]21` was tested. Which cytotoxicity call did it give?
A: inactive

Q: With `C[C@H]1CN([C@@H](C)CO)C(=O)Cc2cc(NC(=O)Nc3ccccc3)ccc2O[C@@H]1CN(C)Cc1ccc(Oc2ccccc2)cc1` as the compound, how does the cytotoxicity call read?
A: active

Q: How did the cytotoxicity call turn out when `C[C@H](CO)N1C[C@H](C)[C@@H](CN(C)C(=O)Nc2cccc3ccccc23)Oc2c(NC(=O)Nc3ccc(F)cc3)cccc2C1=O` was run?
A: inactive

Q: `CN(C)c1ncnc2c1ncn2[C@H]1O[C@@H](CO)[C@@H](N)[C@@H]1O` was tested. Which cytotoxicity call did it give?
A: inactive

Q: With `COc1ccc(CCN(C)CCCOc2ccc(S(=O)(=O)c3c(C(C)C)c4ccccc4n3C)cc2)cc1OC` as the compound, how does the cytotoxicity call read?
A: active

Q: `CC(C)(ON=C(C(=O)NC1C(=O)N2C(C(=O)[O-])=C(C[n+]3ccccc3)CSC12)c1csc(N)n1)C(=O)O` (stereo unspecified) was tested. Which cytotoxicity call did it give?
A: inactive

Q: With `C[C@@H]1CN([C@H](C)CO)C(=O)c2cc(NC(=O)Nc3ccc(C(F)(F)F)cc3)ccc2O[C@@H](C)CCCCO[C@@H]1CN(C)Cc1ccc(C(F)(F)F)cc1` as the compound, how does the cytotoxicity call read?
A: active

Q: For `COC(=O)[C@H](Cc1ccccc1)NC(=O)[C@@H](N)CC(=O)O`, which cytotoxicity call is on record?
A: inactive

Q: For `C[C@H]1CN([C@@H](C)CO)C(=O)Cc2cc(NC(=O)CCCCCC(=O)Nc3ccccc3N)ccc2O[C@@H]1CN(C)Cc1ccc(Cl)c(Cl)c1`, which cytotoxicity call is on record?
A: inactive

Q: `OC[C@@H]1CC[C@@H]2O[C@H](CCc3ccc(C#Cc4ccccc4)cc3)[C@H](n3cc(-c4ccccc4)nn3)C[C@@H]2O1` was tested. Which cytotoxicity call did it give?
A: active

Q: For `C[C@H](CO)N1C[C@H](C)[C@@H](CN(C)C(=O)Nc2ccc(C(C)(C)C)cc2)OCc2cn(nn2)CCCC1=O`, which cytotoxicity call is on record?
A: inactive

Q: For `Cc1noc(C)c1S(=O)(=O)N(C)C[C@H]1Oc2ccc(NC(=O)Cc3ccccc3)cc2CC(=O)N([C@@H](C)CO)C[C@H]1C`, which cytotoxicity call is on record?
A: inactive

Q: For `COc1ccc(S(=O)(=O)N(C)C[C@@H]2Oc3ccc(NC(=O)Cc4ccccc4)cc3C(=O)N([C@@H](C)CO)C[C@@H]2C)cc1`, which cytotoxicity call is on record?
A: inactive

Q: `C[C@H]1CN([C@@H](C)CO)C(=O)Cc2cc(NC(=O)Nc3ccccc3)ccc2O[C@@H]1CN(C)C(=O)Nc1cccc2ccccc12` was tested. Which cytotoxicity call did it give?
A: inactive

Q: For `C[C@H](CO)N1C[C@H](C)[C@H](CN(C)C(=O)Nc2ccc(F)cc2)Oc2ccc(NS(=O)(=O)c3cn(C)cn3)cc2CC1=O`, which cytotoxicity call is on record?
A: inactive

Q: With `C[C@@H]1CCCCO[C@H](CN(C)Cc2ccc(Cl)c(Cl)c2)[C@H](C)CN([C@@H](C)CO)C(=O)c2cc(NC(=O)c3ccccc3)ccc2O1` as the compound, how does the cytotoxicity call read?
A: inactive

Q: With `CCC(=O)N1Cc2cc(C(=O)Nc3nccs3)nc(-c3cccc(-c4ccccc4OC)c3)c2[C@H]1CCO` as the compound, how does the cytotoxicity call read?
A: active

Q: For `C[C@H]1CN([C@@H](C)CO)C(=O)c2cccc(NC(=O)Nc3ccc(C(F)(F)F)cc3)c2O[C@H]1CN(C)Cc1ccc(-c2ccccc2)cc1`, which cytotoxicity call is on record?
A: inactive

Q: `C[C@@H]1CCCCO[C@H](CN(C)Cc2ccccc2)[C@@H](C)CN([C@@H](C)CO)C(=O)c2cc(NC(=O)Cc3ccccc3)ccc2O1` was tested. Which cytotoxicity call did it give?
A: inactive

Q: Which cytotoxicity call does the source give for `C[C@H]1CN([C@@H](C)CO)C(=O)CCCn2nncc2CO[C@H]1CN(C)C(=O)c1cc(-c2ccccc2)on1` here?
A: inactive

Q: With `C[C@@H]1CN([C@@H](C)CO)C(=O)Cc2cc(NS(C)(=O)=O)ccc2O[C@H]1CN(C)S(=O)(=O)c1ccc(F)cc1` as the compound, how does the cytotoxicity call read?
A: inactive

Q: For `O=C(C[C@H]1CC[C@H]2[C@@H](COC[C@@H](O)CN2S(=O)(=O)c2ccc(Oc3ccccc3)cc2)O1)NC1CCC1`, which cytotoxicity call is on record?
A: inactive

Q: `COc1ccc(S(=O)(=O)Nc2ccc3c(c2)OC[C@@H](C)N(C)C[C@@H](C)[C@H](OC)CN(C)C3=O)cc1` was tested. Which cytotoxicity call did it give?
A: inactive

Q: `Cc1ccc(-c2ccc3c(c2)O[C@H](CN(C)C(=O)Nc2ccc(C(F)(F)F)cc2)[C@@H](C)CN([C@@H](C)CO)S3(=O)=O)cc1` was tested. Which cytotoxicity call did it give?
A: active

Q: For `COC(=O)c1cc(S(C)(=O)=O)ccc1OC`, which cytotoxicity call is on record?
A: inactive

Q: Which cytotoxicity call does the source give for `COc1ccc(NC(=O)Nc2ccc3c(c2)[C@H]2C[C@H](CC(=O)N4CCN(C)CC4)O[C@@H](CO)[C@H]2O3)cc1` here?
A: inactive

Q: For `COc1ccccc1S(=O)(=O)N[C@H]1C=C[C@H](CC(=O)N2CCN(C)CC2)O[C@@H]1CO`, which cytotoxicity call is on record?
A: inactive

Q: `COc1ccc(NC(=O)Nc2ccc3c(c2)C(=O)N([C@@H](C)CO)C[C@@H](C)[C@H](CN(C)Cc2ccc(C(F)(F)F)cc2)O3)cc1` was tested. Which cytotoxicity call did it give?
A: inactive

Q: For `O=C(c1cnc2ccccc2c1)C1CC1`, which cytotoxicity call is on record?
A: inactive

Q: How did the cytotoxicity call turn out when `Cc1noc(C)c1S(=O)(=O)Nc1cccc2c1O[C@@H](CN(C)S(=O)(=O)c1ccc(Cl)cc1)[C@@H](C)CN([C@H](C)CO)C2=O` was run?
A: inactive

Q: For `C[C@@H]1CN([C@@H](C)CO)C(=O)c2cccc(NC(=O)Nc3ccc(F)cc3)c2O[C@H]1CN(C)Cc1ccc(C(F)(F)F)cc1`, which cytotoxicity call is on record?
A: inactive

Q: `O=C(C[C@@H]1CC[C@@H]2[C@H](COC[C@H](O)CN2S(=O)(=O)c2ccccc2)O1)N[C@@H]1CCN(Cc2ccccc2)C1` was tested. Which cytotoxicity call did it give?
A: inactive

Q: Which cytotoxicity call does the source give for `COc1ccc(S(=O)(=O)N(C)C[C@H]2OCCCC[C@@H](C)Oc3ccc(NC(=O)Nc4ccc5c(c4)OCO5)cc3C(=O)N([C@@H](C)CO)C[C@@H]2C)cc1` here?
A: inactive

Q: With `C[C@@H]1CN([C@@H](C)CO)C(=O)Cc2cc(NC(=O)C3CCCCC3)ccc2O[C@@H]1CN(C)Cc1ccc(C(F)(F)F)cc1` as the compound, how does the cytotoxicity call read?
A: active

Q: How did the cytotoxicity call turn out when `C[C@H]1CN([C@@H](C)CO)C(=O)c2cc(NC(=O)C3CC3)ccc2O[C@H]1CN(C)Cc1ccc2c(c1)OCO2` was run?
A: inactive

Q: `Cc1ccc(S(=O)(=O)Nc2ccc3c(c2)C(=O)N([C@H](C)CO)C[C@@H](C)[C@H](CN(C)Cc2ccc(Cl)c(Cl)c2)OCCCC[C@H](C)O3)cc1` was tested. Which cytotoxicity call did it give?
A: inactive

Q: For `CN(C)CCOc1ccc(C(=C(CCCl)c2ccccc2)c2ccccc2)cc1.O=C(O)CC(O)(CC(=O)O)C(=O)O`, which cytotoxicity call is on record?
A: active

Q: How did the cytotoxicity call turn out when `C#CCN([C@H](/C=C/C1CC1)[C@@H](O)Cc1ccccc1)[C@@H](Cc1ccc(-n2cc(CCC(=O)NO)nn2)cc1)C(=O)OC` was run?
A: inactive

Q: With `CC(C)C#Cc1cnc2c(c1)C(=O)N([C@@H](C)CO)C[C@H](C)[C@@H](CN(C)C(=O)c1ccc3c(c1)OCO3)O2` as the compound, how does the cytotoxicity call read?
A: inactive

Q: With `C[C@@H]1CCCCO[C@H](CN(C)Cc2ccc3c(c2)OCO3)[C@H](C)CN([C@@H](C)CO)C(=O)c2cc(NS(=O)(=O)c3ccccc3)ccc2O1` as the compound, how does the cytotoxicity call read?
A: inactive

Q: `C=CCN1C(=O)[C@]2(O[C@H](CCO)[C@@H]([Si](C)(C)c3ccc(OC)cc3)[C@@H]2C)c2cc(N3C(=O)c4cccc5cccc3c45)ccc21` was tested. Which cytotoxicity call did it give?
A: active

Q: How did the cytotoxicity call turn out when `C[C@H](CO)N1C[C@H](C)[C@@H](CN(C)Cc2ccc(Cl)c(Cl)c2)Oc2ccc(NC(=O)Nc3ccccc3)cc2CC1=O` was run?
A: inactive

Q: Which cytotoxicity call does the source give for `C[C@H](CO)N1C[C@H](C)[C@H](CN(C)CC2CCCCC2)OCCCC[C@H](C)Oc2ccc(NC(=O)Nc3cccc4ccccc34)cc2C1=O` here?
A: active

Q: How did the cytotoxicity call turn out when `C[C@@H]1CCCCO[C@@H](CN(C)Cc2ccccc2)[C@@H](C)CN([C@H](C)CO)C(=O)c2cc(NC(=O)Nc3cccc4ccccc34)ccc2O1` was run?
A: inactive

Q: Which cytotoxicity call does the source give for `CC(C)NC(=O)N(C)C[C@@H]1OCCCC[C@@H](C)Oc2ccc(NC(=O)Nc3ccc(C(F)(F)F)cc3)cc2C(=O)N([C@@H](C)CO)C[C@H]1C` here?
A: inactive

Q: `O=C(Nc1ccc(C(F)(F)F)cc1)Nc1ccc2c(c1)[C@H]1C[C@@H](CC(=O)N3CCc4ccccc4C3)O[C@H](CO)[C@H]1O2` was tested. Which cytotoxicity call did it give?
A: inactive

Q: `COc1ccc2c3c([nH]c2c1)[C@@H](CO)N(C[C@]13CCN(CC1)C(=O)Nc1ccc(cc1)F)C(=O)c1ccc(cc1)F` was tested. Which cytotoxicity call did it give?
A: inactive

Q: `Cc1noc(C)c1NC(=O)N(C)C[C@@H]1Oc2c(NC(=O)c3ccc(-c4nccs4)cc3)cccc2C(=O)N([C@H](C)CO)C[C@@H]1C` was tested. Which cytotoxicity call did it give?
A: inactive

Q: For `COc1ccc2c3c([nH]c2c1)[C@@H](CO)N(Cc1ccc(cc1)Cl)C[C@]13CN(CCc2ccccc2)C1`, which cytotoxicity call is on record?
A: active

Q: `Cc1noc(C)c1NC(=O)N(C)C[C@@H]1Oc2ccc(NS(C)(=O)=O)cc2CC(=O)N([C@H](C)CO)C[C@H]1C` was tested. Which cytotoxicity call did it give?
A: inactive

Q: Which cytotoxicity call does the source give for `CSc1ccc2c(c1)N(CCC1CCCCN1C)c1ccccc1S2.Cl` (stereo unspecified) here?
A: inactive

Q: Which cytotoxicity call does the source give for `C[C@@H]1CN([C@@H](C)CO)C(=O)c2cc(NC(=O)CCCN(C)C)ccc2O[C@@H](C)CCCCO[C@@H]1CN(C)CC1CCCCC1` here?
A: inactive

Q: How did the cytotoxicity call turn out when `COCC(=O)N1C[C@@H](C)[C@H](OC)CN(C)C(=O)c2cc(NC(=O)c3ccc(OC)cc3)ccc2OC[C@H]1C` was run?
A: inactive

Q: Which cytotoxicity call does the source give for `C[C@@H]1CN([C@@H](C)CO)C(=O)Cc2cc(NS(=O)(=O)c3ccc(F)cc3)ccc2O[C@H]1CN(C)S(=O)(=O)c1cn(C)cn1` here?
A: inactive

Q: For `C[C@@H]1CN([C@@H](C)CO)C(=O)c2cc(NC(=O)C3CCCCC3)ccc2O[C@@H]1CN(C)Cc1ccc(-c2ccccc2)cc1`, which cytotoxicity call is on record?
A: active

Q: With `S=C(c1cccs1)N1CCCC1` as the compound, how does the cytotoxicity call read?
A: inactive

Q: For `CO[C@@H]1CN(C)C(=O)c2cc(NS(=O)(=O)c3cn(C)cn3)ccc2OC[C@@H](C)N(CCC(F)(F)F)C[C@H]1C`, which cytotoxicity call is on record?
A: inactive

Q: `CC=Cc1ccc2n(c1=O)C[C@@H]1[C@@H](CO)[C@H](C(=O)NCC3CC3)[C@H]2N1S(=O)(=O)c1cn(C)cn1` was tested. Which cytotoxicity call did it give?
A: inactive

Q: With `C[C@H]1CN([C@@H](C)CO)C(=O)c2cccc(NC(=O)Nc3cccc4ccccc34)c2O[C@@H]1CN(C)C(=O)Nc1ccc(C(F)(F)F)cc1` as the compound, how does the cytotoxicity call read?
A: active

Q: For `CC(C)NC(=O)N(C)C[C@@H]1Oc2ccc(NS(=O)(=O)c3ccccc3)cc2C(=O)N([C@H](C)CO)C[C@@H]1C`, which cytotoxicity call is on record?
A: inactive

Q: How did the cytotoxicity call turn out when `CC(C)c1c(O)ccc2c1CCC1C(C)(C=O)CCCC21C` (stereo unspecified) was run?
A: inactive

Q: How did the cytotoxicity call turn out when `Nc1ncnc2c1ncn2[C@@H]1O[C@H](CO)[C@@H](O)[C@@H]1O` was run?
A: inactive
